Measured values from PubChem BioAssay (EPA / NIEHS).
Inconclusive results are not listed. Calls of active or inactive are those of the source. How the source made its calls, unless noted: active means hit-call score of the fitted dose curve at least 0.9, where 1 is the maximum; inconclusive means response in the unintended direction; inactive means score below 0.9.

How the values were obtained:
[1] = molecular target: human Dopamine Transporter (DAT), SLC6A3 (gene 6531) (UniProt Q01959); test: NVS_TR_hDAT: NovaScreen (NVS) Transporter Assay for human Dopamine Transporter (DAT) (AID 2283374);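 further: activity means loss of bound radioligand signal relative to DMSO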
Sequence of human Dopamine Transporter (DAT), SLC6A3 (gene 6531) (Q01959 whole entry, looked up): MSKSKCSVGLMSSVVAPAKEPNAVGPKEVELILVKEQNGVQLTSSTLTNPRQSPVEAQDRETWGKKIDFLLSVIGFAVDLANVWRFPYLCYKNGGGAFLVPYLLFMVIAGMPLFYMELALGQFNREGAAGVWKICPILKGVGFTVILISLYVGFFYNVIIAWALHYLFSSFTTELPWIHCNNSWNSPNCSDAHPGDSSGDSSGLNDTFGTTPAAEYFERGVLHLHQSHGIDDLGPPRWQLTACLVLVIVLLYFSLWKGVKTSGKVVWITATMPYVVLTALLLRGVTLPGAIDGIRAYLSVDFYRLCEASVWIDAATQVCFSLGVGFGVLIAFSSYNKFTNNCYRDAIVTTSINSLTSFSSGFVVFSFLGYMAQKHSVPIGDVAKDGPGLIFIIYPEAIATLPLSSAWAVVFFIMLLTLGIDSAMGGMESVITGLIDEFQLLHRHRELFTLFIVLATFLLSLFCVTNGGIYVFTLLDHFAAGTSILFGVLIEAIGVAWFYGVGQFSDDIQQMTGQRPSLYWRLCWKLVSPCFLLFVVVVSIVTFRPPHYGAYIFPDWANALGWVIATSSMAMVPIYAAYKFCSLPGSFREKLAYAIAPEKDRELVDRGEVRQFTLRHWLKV
Summary of the method: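 Duplicate single-point screening at 25 uM preceded concentration-series follow-up of actives. Binding was measured by competitive displacement of a radioligand from DAT protein, filter-counted by scintillation 1 h after dosing. Decrease relative to DMSO taken as activity.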

[2] = molecular target: human Norepinephrine Transporter (NET), SLC6A2 (gene 6530) (UniProt P23975); test: NVS_TR_hNET: NovaScreen (NVS) Transporter Assay for human Norepinephrine Transporter (NET) (AID 2283377);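 further: cell-free membrane protein extracted from CHO cells expressing human NET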;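 on AC50: displacement of radioligand from human NET seen as loss of scintillation signal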
Sequence of human Norepinephrine Transporter (NET), SLC6A2 (gene 6530) (P23975 whole entry, looked up): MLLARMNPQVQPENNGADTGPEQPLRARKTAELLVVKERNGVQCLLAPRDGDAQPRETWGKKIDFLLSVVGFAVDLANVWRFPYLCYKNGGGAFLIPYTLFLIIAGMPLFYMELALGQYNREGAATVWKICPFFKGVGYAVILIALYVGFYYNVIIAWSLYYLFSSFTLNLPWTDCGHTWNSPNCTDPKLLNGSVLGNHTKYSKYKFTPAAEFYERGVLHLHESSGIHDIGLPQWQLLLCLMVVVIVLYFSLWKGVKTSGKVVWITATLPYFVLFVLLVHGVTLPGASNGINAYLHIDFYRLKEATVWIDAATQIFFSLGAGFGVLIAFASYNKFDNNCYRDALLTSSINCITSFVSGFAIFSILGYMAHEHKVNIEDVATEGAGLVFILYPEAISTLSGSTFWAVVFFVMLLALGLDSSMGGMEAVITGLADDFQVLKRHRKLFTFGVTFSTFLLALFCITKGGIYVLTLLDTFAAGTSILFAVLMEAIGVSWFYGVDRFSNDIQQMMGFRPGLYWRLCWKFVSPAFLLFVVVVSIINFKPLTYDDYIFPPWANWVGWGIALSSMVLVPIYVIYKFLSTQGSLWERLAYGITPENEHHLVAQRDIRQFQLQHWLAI
Summary of the method: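 Single-concentration duplicate screen at 25 uM, then concentration-response for actives; displacement of specific radioligand from human NET in CHO membrane extracts, filter-based scintillation detection at 1 h relative to DMSO.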

[3] = molecular target: Estrogen receptor beta (Homo sapiens) (UniProt Q92731); test: OT_ER_ERbERb_1440: Odyssey Thera (OT) 24-hour HEK293T Protein-Complementation Assay for Estrogen Receptor-beta/-beta Homodimer (AID 2283380);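 further: fluorescence gain from ER beta LBD homodimer complementation read by laser scanning cytometry; scored as signal increase over DMSO baseline for both agonists and antagonists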
Sequence of Estrogen receptor beta (Homo sapiens) (Q92731 whole entry, looked up, the tested form may be a part): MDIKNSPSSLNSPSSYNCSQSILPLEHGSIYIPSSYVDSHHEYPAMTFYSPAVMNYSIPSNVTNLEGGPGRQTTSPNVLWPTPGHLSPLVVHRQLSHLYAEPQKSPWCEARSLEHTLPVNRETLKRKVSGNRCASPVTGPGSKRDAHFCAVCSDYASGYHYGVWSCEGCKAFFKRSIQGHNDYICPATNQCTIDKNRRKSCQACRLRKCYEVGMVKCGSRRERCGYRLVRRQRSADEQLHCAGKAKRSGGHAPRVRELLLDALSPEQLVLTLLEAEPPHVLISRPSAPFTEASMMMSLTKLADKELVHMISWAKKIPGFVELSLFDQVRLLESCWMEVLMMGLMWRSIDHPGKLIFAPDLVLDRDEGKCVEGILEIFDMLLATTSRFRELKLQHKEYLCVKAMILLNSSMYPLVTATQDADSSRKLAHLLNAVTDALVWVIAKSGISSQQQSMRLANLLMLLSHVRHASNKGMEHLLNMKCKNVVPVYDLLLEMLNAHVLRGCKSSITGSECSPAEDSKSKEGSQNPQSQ
Summary of the method: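 Fluorescence increase, nuclear for agonists or whole-cell for antagonists, relative to DMSO vehicle, quantified by laser scanning cytometer after fixation and Draq5 staining. Readout from 24 h treatment of HEK293T cells carrying complementation-paired ER beta LBD (aa 310-547).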

[4] = molecular target: Estrogen receptor (Homo sapiens) (UniProt P03372); test: OT_ERa_GFPERaERE_0480: Odyssey Thera (OT) 8-hour HeLa Transcription Induction Assay for Estrogen Receptor (AID 2283381; active means hit-call score of the fitted dose curve at least 0.9, where 1 is the maximum; inactive means score below 0.9)
Sequence of Estrogen receptor (Homo sapiens) (P03372 whole entry, looked up): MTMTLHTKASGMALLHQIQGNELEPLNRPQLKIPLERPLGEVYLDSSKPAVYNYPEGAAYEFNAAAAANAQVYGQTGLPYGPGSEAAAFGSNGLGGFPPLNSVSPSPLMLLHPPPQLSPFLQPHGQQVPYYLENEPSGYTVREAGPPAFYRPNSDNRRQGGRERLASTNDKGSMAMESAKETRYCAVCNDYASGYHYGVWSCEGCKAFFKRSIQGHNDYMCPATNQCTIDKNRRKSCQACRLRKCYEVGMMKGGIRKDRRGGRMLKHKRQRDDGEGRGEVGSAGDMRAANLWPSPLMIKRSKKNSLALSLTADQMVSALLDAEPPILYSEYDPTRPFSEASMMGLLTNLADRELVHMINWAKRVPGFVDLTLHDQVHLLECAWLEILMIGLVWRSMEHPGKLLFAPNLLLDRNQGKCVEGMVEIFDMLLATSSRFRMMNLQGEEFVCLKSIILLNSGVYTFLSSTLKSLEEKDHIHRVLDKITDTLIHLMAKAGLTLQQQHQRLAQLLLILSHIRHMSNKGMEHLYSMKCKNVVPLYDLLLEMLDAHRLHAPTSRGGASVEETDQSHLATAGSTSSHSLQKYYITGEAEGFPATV
Summary of the method: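 Fluorescence microscopy with high-content image analysis measures ERE-driven GFP induction in HeLa cells at 8 h post-dose. Increases fitted against DMSO baseline.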

[5] = molecular target: Estrogen receptor (Homo sapiens) (UniProt P03372); test: OT_ERa_GFPERaERE_0120: Odyssey Thera (OT) 2-hour HeLa Transcription Induction Assay for Estrogen Receptor (AID 2283382)
Summary of the method: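 Fluorescence-microscopy images of the GFP-ERα/ERE reporter, scored by high-content image algorithms, give the readout. HeLa exposure lasted 2 h, and only signal increase over DMSO was fitted.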

[6] = molecular target: rat Serotonin Transporter (SERT), Slc6a4 (gene 25553) (UniProt P31652); test: NVS_TR_rSERT: NovaScreen (NVS) Transporter Assay for rat Serotonin Transporter (SERT) (AID 2283375)
Sequence of rat Serotonin Transporter (SERT), Slc6a4 (gene 25553) (P31652 whole entry, looked up): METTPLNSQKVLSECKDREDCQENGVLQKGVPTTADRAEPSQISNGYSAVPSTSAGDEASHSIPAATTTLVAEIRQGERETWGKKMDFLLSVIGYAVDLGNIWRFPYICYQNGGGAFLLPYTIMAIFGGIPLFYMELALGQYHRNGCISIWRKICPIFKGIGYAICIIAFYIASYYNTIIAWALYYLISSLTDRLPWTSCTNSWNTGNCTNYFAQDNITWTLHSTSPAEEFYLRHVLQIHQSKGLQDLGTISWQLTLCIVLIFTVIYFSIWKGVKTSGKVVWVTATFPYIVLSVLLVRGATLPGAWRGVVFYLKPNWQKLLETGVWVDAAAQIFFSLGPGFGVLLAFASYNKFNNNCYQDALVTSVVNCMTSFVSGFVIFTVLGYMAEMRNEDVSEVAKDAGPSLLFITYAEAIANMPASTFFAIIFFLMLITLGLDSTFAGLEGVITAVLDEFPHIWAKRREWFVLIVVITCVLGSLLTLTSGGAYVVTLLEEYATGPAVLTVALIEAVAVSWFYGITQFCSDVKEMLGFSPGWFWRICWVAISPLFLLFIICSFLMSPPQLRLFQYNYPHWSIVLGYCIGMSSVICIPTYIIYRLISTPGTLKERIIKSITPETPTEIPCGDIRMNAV
Summary of the method: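 Steps: rat forebrain membranes dosed with chemical (25 uM duplicate primary; concentration series for actives); 1 h incubation; labelled ligand bound, filtered, counted by scintillation. Activity scored as signal loss vs DMSO.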

[7] = molecular target: Bile acid receptor (Homo sapiens) (UniProt Q96RI1); test: OT_FXR_FXRSRC1_0480: Odyssey Thera (OT) 8-hour HEK293T Protein-Complementation Assay for Farnesoid X receptor/SRC-1 Co-activator (AID 2283383)
Sequence of Bile acid receptor (Homo sapiens) (Q96RI1 whole entry, looked up, the tested form may be a part): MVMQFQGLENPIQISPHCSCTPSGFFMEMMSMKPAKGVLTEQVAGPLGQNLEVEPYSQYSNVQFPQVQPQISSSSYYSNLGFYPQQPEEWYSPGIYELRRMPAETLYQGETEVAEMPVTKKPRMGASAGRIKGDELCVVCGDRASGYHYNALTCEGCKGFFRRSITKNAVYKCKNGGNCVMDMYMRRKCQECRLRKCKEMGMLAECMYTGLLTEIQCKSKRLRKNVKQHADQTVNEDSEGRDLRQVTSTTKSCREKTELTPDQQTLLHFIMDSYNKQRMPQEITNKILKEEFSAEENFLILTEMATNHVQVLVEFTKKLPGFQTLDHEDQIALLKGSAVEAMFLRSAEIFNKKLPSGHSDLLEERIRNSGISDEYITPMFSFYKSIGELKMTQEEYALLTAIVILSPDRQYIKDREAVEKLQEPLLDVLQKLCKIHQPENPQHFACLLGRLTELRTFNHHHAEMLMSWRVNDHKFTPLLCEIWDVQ
Summary of the method: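 Binding of FXR to coactivator SRC-1 was read as fluorescence from a reconstituted split reporter in HEK293T cells, 8 h after chemical addition. Only increases in signal versus DMSO were fit.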

[8] = molecular target: Bile acid receptor (Homo sapiens) (UniProt Q96RI1); test: OT_FXR_FXRSRC1_1440: Odyssey Thera (OT) 24-hour HEK293T Protein-Complementation Assay for Farnesoid X receptor/SRC-1 Co-activator (AID 2283384)
Summary of the method: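 Protein-fragment complementation: FXR and SRC-1 fused to reporter fragments that reassemble on interaction, read by fluorescence intensity. Human HEK293T cells measured 24 h post-dose; positive-direction fit versus DMSO.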

[9] = molecular target: Agonist Androgen Response Element (ARE), AR (gene 367) (UniProt P10275); test: OT_AR_ARELUC_AG_1440: Odyssey Thera (OT) 24-hour CHO-K1 Luciferase Assay for Agonist Androgen Response Element (ARE) (AID 2283379)
Sequence of Agonist Androgen Response Element (ARE), AR (gene 367) (P10275 whole entry, looked up): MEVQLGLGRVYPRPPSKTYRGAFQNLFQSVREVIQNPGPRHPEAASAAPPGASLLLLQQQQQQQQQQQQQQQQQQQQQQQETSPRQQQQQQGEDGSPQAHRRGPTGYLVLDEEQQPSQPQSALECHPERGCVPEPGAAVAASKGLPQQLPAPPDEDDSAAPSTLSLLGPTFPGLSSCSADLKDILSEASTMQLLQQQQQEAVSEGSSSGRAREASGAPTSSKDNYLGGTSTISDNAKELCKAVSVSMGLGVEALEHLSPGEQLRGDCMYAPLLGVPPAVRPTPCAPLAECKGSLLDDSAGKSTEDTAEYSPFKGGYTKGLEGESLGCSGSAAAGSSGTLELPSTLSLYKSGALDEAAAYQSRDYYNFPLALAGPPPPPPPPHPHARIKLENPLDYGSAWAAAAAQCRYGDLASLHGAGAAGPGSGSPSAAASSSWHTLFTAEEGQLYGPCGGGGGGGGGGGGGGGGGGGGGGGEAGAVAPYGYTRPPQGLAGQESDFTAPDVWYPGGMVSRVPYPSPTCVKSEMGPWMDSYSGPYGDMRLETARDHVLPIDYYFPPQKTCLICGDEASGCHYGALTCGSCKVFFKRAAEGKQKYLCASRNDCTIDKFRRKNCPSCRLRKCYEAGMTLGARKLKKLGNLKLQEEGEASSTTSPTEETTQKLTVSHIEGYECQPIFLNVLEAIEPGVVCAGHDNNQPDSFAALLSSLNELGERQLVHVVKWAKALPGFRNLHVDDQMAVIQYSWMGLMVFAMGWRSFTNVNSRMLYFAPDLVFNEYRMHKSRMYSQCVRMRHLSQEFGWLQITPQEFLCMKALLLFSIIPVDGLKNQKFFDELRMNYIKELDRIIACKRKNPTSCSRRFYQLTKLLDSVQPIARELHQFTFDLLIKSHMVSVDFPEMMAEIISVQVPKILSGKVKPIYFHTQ
Summary of the method: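 Readout: luciferase bioluminescence from CHO-K1 ARE-luc cells, measured 24 h post-dosing; agonism = increased mean luminescence vs DMSO controls, fitted in positive direction.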

[10] = molecular target: mouse Estrogen Receptor alpha (Era), Esr1 (gene 13982) (UniProt P19785); test: NVS_NR_mERa: NovaScreen (NVS) Nuclear Receptor Binding Assay for mouse Estrogen Receptor alpha (Era) (AID 2283378);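 further: hit means loss of bound radioligand signal relative to DMSO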
Sequence of mouse Estrogen Receptor alpha (Era), Esr1 (gene 13982) (P19785 whole entry, looked up): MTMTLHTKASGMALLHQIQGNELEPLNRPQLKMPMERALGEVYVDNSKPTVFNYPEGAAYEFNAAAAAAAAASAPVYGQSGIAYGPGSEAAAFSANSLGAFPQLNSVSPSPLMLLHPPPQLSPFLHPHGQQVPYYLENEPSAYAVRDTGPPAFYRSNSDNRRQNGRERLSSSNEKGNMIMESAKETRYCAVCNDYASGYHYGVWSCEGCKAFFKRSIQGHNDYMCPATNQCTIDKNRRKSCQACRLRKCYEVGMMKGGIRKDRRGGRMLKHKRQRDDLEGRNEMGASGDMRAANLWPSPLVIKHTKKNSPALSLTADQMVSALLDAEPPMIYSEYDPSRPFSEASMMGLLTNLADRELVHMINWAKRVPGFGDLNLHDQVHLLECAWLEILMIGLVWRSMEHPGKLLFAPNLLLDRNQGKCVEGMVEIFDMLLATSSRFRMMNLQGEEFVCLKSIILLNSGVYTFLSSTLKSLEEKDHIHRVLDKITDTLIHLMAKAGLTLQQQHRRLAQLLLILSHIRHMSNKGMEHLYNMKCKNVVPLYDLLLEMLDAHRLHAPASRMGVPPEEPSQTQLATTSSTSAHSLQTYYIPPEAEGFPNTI
Summary of the method: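 Test chemicals competed against a specific radioligand for binding to cell-free mouse Era. Duplicate wells at 25 uM were read 18 hours later by filter-based radiodetection, with loss of signal against DMSO scored as activity.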

## CCCCCCCCCCCCCCOS(=O)(=O)O
[1]
  AC50: 41 µM (active)
[2]
  AC50: 37.7 µM (active)
[3]
  outcome: inactive
[4]
  AC50: 92.3 µM (active)
[5]
  outcome: inactive

## Cn1cnc2c1c(=O)[nH]c(=O)n2C
[1]
  outcome: inactive
[6]
  AC50: 2.36 µM (active)
[7]
  outcome: inactive
[8]
  outcome: inactive

## O=C1OC(c2ccc(O)cc2)(c2ccc(O)cc2)c2ccccc21
[1]
  AC50: 6.6 µM (active)
[9]
  outcome: inactive
[3]
  AC50: 11.9 µM (active)

## O=C1NC(=O)C(c2ccccc2)(c2ccccc2)N1
[1]
  AC50: 5.81 µM (active)

## S=c1[nH]c2ccccc2s1
[2]
  AC50: 13.6 µM (active)
[3]
  outcome: inactive
[7]
  outcome: inactive
[8]
  outcome: inactive

## O=C(N[C@@H](c1ccccc1)[C@@H]1CCCCN1)c1cccc(C(F)(F)F)c1Cl
[1]
  AC50: 12.2 µM (active)
[6]
  AC50: 7.98 µM (active)
[2]
  AC50: 8.04 µM (active)
[3]
  outcome: inactive
[4]
  outcome: inactive
[5]
  outcome: inactive
[7]
  AC50: 31.6 µM (active)
[8]
  AC50: 11.4 µM (active)

## CN(C)C(=O)NC1(c2ccccc2)CCN(CC[C@@]2(c3ccc(F)c(F)c3)CN(C(=O)c3ccccc3)CCO2)CC1
[2]
  outcome: inactive
[7]
  outcome: inactive
[8]
  outcome: inactive

## CC(C)NCC(O)c1ccc(O)c(O)c1 (configuration not stated)
[1]
  AC50: 11.1 µM (active)
[2]
  outcome: inactive
[3]
  outcome: inactive

## COc1ccc(OC(F)(F)F)cc1CN[C@H]1CCCN[C@H]1c1ccccc1
[6]
  AC50: 11.7 µM (active)
[2]
  AC50: 11.1 µM (active)
[3]
  outcome: inactive
[4]
  AC50: 85.4 µM (active)
[5]
  AC50: 75.7 µM (active)
[7]
  AC50: 11.3 µM (active)

## Cc1cc(SC2=C(O)C[C@@](CCc3ccc(N)cc3)(C(C)C)OC2=O)c(C(C)(C)C)cc1CO
[1]
  outcome: inactive
[6]
  outcome: inactive
[9]
  outcome: inactive
[7]
  outcome: inactive
[8]
  outcome: inactive

## Cc1ccc(-c2cc(C(F)(F)F)nn2-c2ccc(S(N)(=O)=O)cc2)cc1
[2]
  AC50: 6.38 µM (active)
[10]
  outcome: inactive
[9]
  outcome: inactive
[4]
  outcome: inactive
[5]
  outcome: inactive
